# Source: ChEMBL document CHEMBL1157539, “Thousands of chemical starting points for antimalarial lead identification” (Nature, 2010)
# Legend:
# Format in all cases: functional
# Plasmodium falciparum [1] = experiment: GSK_TCMDC: Inhibition of Plasmodium falciparum 3D7 in whole red blood cells, using parasite LDH activity as an index of growth. Test compounds present at 2uM
# Plasmodium falciparum [2] = experiment: GSK_TCMDC: Inhibition of Plasmodium falciparum Dd2 in whole red blood cells, using parasite LDH activity as an index of growth. Test compounds present at 2uM
# HepG2 = experiment: GSK_TCMDC: Percent inhibition of human HepG2 cell line. Test compounds present at 10uM.
Structure (SMILES),Inhibition (Plasmodium falciparum [1]) [%],Inhibition (Plasmodium falciparum [2]) [%],Inhibition (HepG2) [%]
COc1cc2nc(N3CCC(CNC(=O)c4ccc(-c5ccc(C(=O)N(C)C)cc5OCCO)cc4)CC3)nc(N)c2cc1OC,100,8,0
CC(C)CCNc1nc(NCc2ccccc2)c2cc(O)ccc2n1,100,92,25
COc1cccc(CNC(=O)[C@H]2CNCCN2C(=O)CCCc2ccccc2)c1.O=C(O)C(F)(F)F,91,95,56
Cc1ccc(N2CCN(CCCCNC(=O)c3ccc(NC(=O)c4ccc(Cl)cc4)cc3)CC2)c(C)c1,95,20,30
Cl.NCCCOc1cnc(-c2ccccc2)c2nc(-c3nonc3N)n(CCc3ccccc3)c12,93,86,56
COc1ccc(CN(C)Cc2ccc(NC(=O)c3cccc4c(=O)c5cccc(C)c5[nH]c34)cc2)cc1OC,92,22,7
Nc1cc(/C=C/c2ccc([N+](=O)[O-])s2)nc2ccccc12,98,48,89
CCCCCCN1CCCN(Cc2cccc(C(=O)Nc3ccc(C(C)(C)C)cc3)c2)CC1.O=C(O)C(F)(F)F,93,23,41
Cc1cc(N(C)C)nc(Nc2ccc(NC(=O)c3ccc(Br)o3)cc2)n1,100,57,1
CC(=O)N[C@H](C(=O)Nc1ccc(-c2ccc(-c3nc4cc(C(F)(F)F)ccc4[nH]3)s2)cc1)C(C)C,88,61,42
CN(C)Cc1ccc(-c2ccc(NC(=O)c3ccc4c(=O)n(Cc5ccccc5)cnc4c3)cc2)cc1,100,39,94
CN1CCN(c2cc3c(cc2Cl)CCN3C(=O)Cc2ccc(NC(=O)Nc3cccc4ccccc34)cc2)CC1,92,18,12
Cc1cccc2nc(-c3cccc(-c4cccc(C(=O)NCc5nccn5C)c4)c3)[nH]c12,99,50,22
O=C(Nc1ccc(SC(F)(F)F)cc1)Nc1ccc(Cl)c(Cl)c1,98,99,15
Cc1cccc2nc(-c3cccc(-c4ccc(CNCc5cccc(N)c5)cc4)c3)[nH]c12.O=C(O)C(F)(F)F,100,93,19
CC(C)OC(=O)c1ccc(NC(=O)N[C@@H](Cc2ccc(O)cc2)C(=O)NC2CCC(CCN3C4CCC3c3ccccc34)CC2)cc1.O=C(O)C(F)(F)F (some centres undefined),95,67,3
CC(=O)Nc1[nH]c(-c2ccccc2)nc1C(N)=O,99,0,10
CC[C@H]1CN(C/C=C/c2ccc(OC)cc2)CC[C@H]1CCCc1ccnc2ccc(O)cc12,99,72,24
CNC(=O)c1ccccc1Nc1nc(Nc2ccc(N3CCN(C)CC3)nc2)ncc1C.Cl,92,50,75
COc1ccc2nccc([C@@H](O)CN3CCC(NCc4cnc5c(c4)NC(=O)CS5)CC3)c2c1.O=C(O)C(=O)O,87,29,0
CC(=O)N(Cc1nc(-c2cc(C(F)(F)F)cc(C(F)(F)F)c2)cs1)c1c(C)cccc1C,100,99,0
Cc1cccc2nc(-c3ccc(-c4cccc(CN5CCC(N)C5)c4)s3)[nH]c12.O=C(O)C(F)(F)F (centres undefined),95,78,16
Cc1ccc(/C=C2/SC(=Nc3ccccc3)NC2=O)c(C)c1,93,90,1
O=C(Nc1n[nH]c2nc(-c3ccco3)c(Br)cc12)c1ccc(CN2CCCC2)cc1.O=C(O)C(O)C(O)C(=O)O,100,53,1
COc1ccccc1CCNc1nc(C)cc(N[C@@H](CC(C)C)C(=O)NCc2cccc(F)c2)n1.O=C(O)C(F)(F)F,94,79,20
CN1CCC(NCc2ccc(-c3cccc(S(=O)(=O)NCC4CCCO4)c3)cc2)CC1.O=C(O)C(F)(F)F (centres undefined),90,0,8
CCC(C)c1ccc(O)c(NC(=O)c2cncc(Br)c2)c1 (centres undefined),100,16,0
CS(=O)(=O)c1cccc(-c2cnc3[nH]cc(-c4ccc(C(=O)O)cc4)c3c2)c1,99,100,6
